The supplement of paper PMC6522484
Where a name gives a salt, the structure may show the parent alone. ± gives the standard deviation of the averaged measurements.

How the values were obtained:
[1] = system: DLD1; experiment: cell viability (CellTiter-Glo) relative to plate median (fraction of plate median); higher = more viable cells; settings: 10 µM, treatment time 24 h
Outline: (§1)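 Kinase inhibitor library compounds were added at a final 10 µM for 24 h to colorectal cancer cells in 384-well plates, 24 h after seeding. The cells stably expressed lentiviral TCF/Wnt firefly luciferase reporters. Firefly luciferase and CellTiterGlo luminescence came from parallel plates, and each well was normalised to its plate median (webcellHTS2, additive, untransformed), averaged over two independent replicates.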

[2] = system: HCT116; experiment: as above; settings: 10 µM; treatment time 24 h; reporter: TCF4/Wnt
Outline: as §1

[3] = system: SW480; experiment: as above; settings: 10 µM; treatment time 24 h; reporter: 7TFP
Outline: as §1

[4] = system: DLD1; experiment: TCF/Wnt firefly luciferase reporter signal relative to plate median (fraction of plate median); higher = higher Wnt reporter signal; settings: 10 µM, treatment time 24 h
Outline: as §1

[5] = system: HCT116; experiment: as above; settings: 10 µM; treatment time 24 h; reporter: TCF4/Wnt
Outline: as §1

[6] = system: SW480; experiment: as above; settings: 10 µM; treatment time 24 h; reporter: 7TFP
Outline: as §1

| Compound | cell viability ([1]; reporter: 7TFP) | cell viability ([1]; reporter: TCF4/Wnt) | cell viability [2] | cell viability [3] | TCF/Wnt firefly luciferase reporter signal ([4]; reporter: 7TFP) | TCF/Wnt firefly luciferase reporter signal ([4]; reporter: TCF4/Wnt) | TCF/Wnt firefly luciferase reporter signal [5] | TCF/Wnt firefly luciferase reporter signal [6] |
| --- | --- | --- | --- | --- | --- | --- | --- | --- |
| COc1cc2ncnc(Nc3ccc(F)c(Cl)c3)c2cc1NC(=O)/C=C/CN1CCCCC1 | 0.875 ± 0.16 | 1 ± 0.12 | 0.993 ± 0.024 | 1.16 ± 0.16 | 0.615 ± 0.035 | 0.531 ± 0.092 | 0.548 ± 0.0014 | 0.935 ± 0.071 |
| Cc1cc(Nc2cc(CN3CCOCC3)c3nc(C)c(Cc4ccc(Cl)cc4F)n3n2)n[nH]1 | 0.907 ± 0.096 | 1.05 ± 0.064 | 0.975 ± 0.12 | 0.781 ± 0.14 | 1.27 ± 0.028 | 1.17 ± 0.43 | 0.826 ± 0.61 | 0.861 ± 0.05 |
| CC[C@@H]1C(=O)N(C)c2cnc(Nc3ccc(C(=O)N[C@H]4CC[C@H](N5CCN(CC6CC6)CC5)CC4)cc3OC)nc2N1C(C)C [BI6727 (Volasertib)] | 0.744 ± 0.32 | 0.894 ± 0.071 | 0.554 ± 0.18 | 0.995 ± 0.16 | 1.68 ± 0.18 | 1.98 ± 0.49 | 0.866 ± 0.0085 | 1.39 ± 0.27 |
| CN1CC[C@H](c2c(O)cc(O)c3c(=O)cc(-c4ccccc4Cl)oc23)[C@H](O)C1 [Flavopiridol hydrochloride] | 1.27 ± 0.2 | 1.24 ± 0.092 | 0.865 ± 0.29 | 1.36 ± 0.11 | 0.393 ± 0.14 | 0.227 ± 0.069 | 0.196 ± 0.047 | 0.869 ± 0.0099 |
| C[C@@H]1CN(CC(=O)Nc2ccc3c(c2)Cc2cccc(-c4cc(=O)cc(N5CCOCC5)o4)c2S3)C[C@H](C)O1 | 0.7975 ± 0.00071 | 0.878 ± 0.043 | 0.957 ± 0.012 | 0.952 ± 0.058 | 1.3 ± 0.092 | 1.32 ± 0.11 | 1.33 ± 0.66 | 1.23 ± 0.071 |
| COc1cc2c(N3CCN(C(=O)Nc4ccc(OC(C)C)cc4)CC3)ncnc2cc1OCCCN1CCCCC1 [Tandutinib (MLN518)] | 1.09 ± 0.05 | 1.1 ± 0.085 | 1.09 ± 0.028 | 1.11 | 0.956 ± 0.12 | 1.03 ± 0.028 | 1.08 ± 0.035 | 1.33 ± 0.05 |
| C#Cc1cccc(Nc2ncnc3cc(OCCOC)c(OCCOC)cc23)c1 [Erlotinib HCl] | 1.035 ± 0.0071 | 0.934 ± 0.034 | 1.14 ± 0.078 | 1 ± 0.013 | 0.888 ± 0.023 | 0.73 ± 0.0057 | 0.729 ± 0.4 | 0.868 ± 0.3 |
| C=CC(=O)N1CCC[C@@H](n2nc(-c3ccc(Oc4ccccc4)cc3)c3c(N)ncnc32)C1 | 1.05 ± 0.077 | 1.115 ± 0.0071 | 1.36 ± 0.085 | 1.16 ± 0.064 | 0.557 ± 0.17 | 0.881 ± 0.35 | 1.33 ± 0.14 | 1.11 ± 0.042 |
| CCCNC(=O)Nc1ccc(Oc2ncnc3cc(OC)c(OC)cc23)cc1Cl | 1.15 ± 0.085 | 1.02 ± 0.03 | 1.15 ± 0.035 | 0.9145 ± 0.005 | 1.2 ± 0.085 | 1.11 ± 0.085 | 1.04 ± 0.042 | 0.975 ± 0.14 |
| OCCn1cc(-c2cnc3nnn(Cc4ccc5ncccc5c4)c3n2)cn1 | 1.16 ± 0.035 | 1.01 ± 0.071 | 1.09 ± 0.028 | 0.905 ± 0.029 | 1.1 ± 0.11 | 1.07 ± 0.13 | 1.25 ± 0.028 | 1.05 ± 0.042 |
| COc1cc(Nc2ncc(F)c(Nc3ccc4c(n3)N(COP(=O)(O)O)C(=O)C(C)(C)O4)n2)cc(OC)c1OC [R788 (Fostamatinib)] | 0.89 ± 0.13 | 0.959 ± 0.046 | 0.888 ± 0.086 | 0.923 ± 0.037 | 0.781 ± 0.21 | 0.831 ± 0.079 | 2.88 ± 0.22 | 0.879 ± 0.079 |
